Screening results deposited in PubChem BioAssay by Broad Institute.
Shown is part of a subset that was picked to be rich in hits.
BL2 CD40 inh: CD40 pathway inhibition in BL2 cells; BL2 NF-kB luciferase reporter, CD40L-induced, 4 h; inhibition, % at 10 µM; 0.94% of 83,000 active;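 active = mean inhibition of at least 50% with a set share of replicates also reaching that level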;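 note: 0% = neutral control wells and 100% = IKK inhibitor VII at 50 µM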
Active calls of the source: *; ! = not active in a repeat; [ ] = dose if it differs, or a comment.

SMILES	BL2 CD40 inh
c1ccc(-c2noc(-c3ccncc3)n2)nc1	-47
C[C@@H]1CCCCO[C@H](CN(C)Cc2ccc3c(c2)OCO3)[C@H](C)CN([C@H](C)CO)C(=O)c2cc(NS(=O)(=O)c3cn(C)cn3)ccc2O1	0[25 µM]
COc1cccc(NC(=O)C[C@H]2CC[C@H]3[C@@H](COc4ccc(NC(=O)C5CCC5)cc4C(=O)N3C)O2)c1	-3
c1ccc(N=Nc2ccc(C3=NCCO3)cc2)cc1	14
C[C@H](CO)N1C[C@H](C)[C@H](CN(C)S(=O)(=O)c2cccs2)Oc2ccc(NC(=O)Nc3cccc4ccccc34)cc2C1=O	5[25 µM]
COc1ccc(-c2ccc3c(c2)[C@H]2[C@H](CCN2C(=O)C2CC2)[C@H](CO)N3C)cc1	-5
CO[C@H]1CN(C)C(=O)c2ccc(NC(=O)C3CCOCC3)cc2OC[C@@H](C)N(CC2CC2)C[C@H]1C	-4
Cc1cccc(-c2ccc(C3[C@@H]4CN(C(=O)C5CCC5)C[C@H]3N4)cc2)c1 (stereo partly drawn)	14
CC1CC(C)C(=O)C(C(CC2CC(=O)NC(=O)C2)OC(=O)CC(=O)c2ccccc2)C1 (stereo not drawn)	56*
O=C(C[C@@H]1C[C@@H]2c3cc(NC(=O)NC4CCCC4)ccc3O[C@@H]2[C@H](CO)O1)NCc1ccccc1	-6
Cc1ccccc1S(=O)(=O)N(C)C[C@H]1OCc2ccccc2-c2c(n(C)c3ccccc23)C(=O)N([C@@H](C)CO)C[C@H]1C	-13
COc1cc(/C=N/n2cnnc2)ccc1OC(=O)c1cccnc1	19
O=C(/C=C/c1ccccc1)CC(O)(c1ccccc1)C(F)(F)C(F)F (stereo not drawn)	56*
CN1C(=O)c2cc(NC(=O)C3CCC3)ccc2OC[C@H]2O[C@H](CC(=O)NCC3CCCCC3)CC[C@@H]21	2
O=C(O)CCSc1nc2ccccc2s1	14
COc1cc(CN2[C@@H]3CNC[C@H]2C3c2ccc(-c3cccc(C)c3)cc2)cc(OC)c1 (stereo partly drawn)	0
N#C[C@@H]1[C@H](c2ccccc2)[C@H](CO)N1C(=O)CCN1CCCCC1	1[25 µM]
O=[N+]([O-])c1ccc2c(c1)c(-c1ccccc1)nc1nncn12	1
COCC#Cc1ccc([C@@H]2[C@H](CO)N3CCCCN(S(=O)(=O)c4ccccc4F)C[C@@H]23)cc1	-17[25 µM]
N#C[C@H]1[C@H](c2ccc(C#Cc3ccccc3F)cc2)[C@@H](CO)N1C(=O)c1cccnc1	70*[25 µM]
CCC(=O)NC(c1ccc(OC)cc1)c1cc(Cl)c2cccnc2c1O (stereo not drawn)	8
Cc1ccccc1S(=O)(=O)/N=C(/Nc1nc2ccccc2s1)c1ccccc1	-78
COc1ccc2c3c(n(C)c2c1)[C@@H](CO)N(C(=O)Nc1ccc(F)cc1)CC31CCN(C(=O)c2ccc3c(c2)OCO3)CC1	30[25 µM]
N#C[C@@H]1[C@@H](c2ccc(C#Cc3ccccc3F)cc2)[C@@H](CO)N1C(=O)C1CCCC1	-21
Cn1cnc([N+](=O)[O-])c1S(=O)(=O)Oc1cccc2ccccc12	101*
SMILES	BL2 CD40 inh
CCOC(=O)c1cc(-c2cccs2)[nH]n1	-11
O=C(Nc1ccc(S(=O)(=O)N2CCCC2)cc1)c1cnccn1	-3
O=C1c2ccccc2-c2c1c1ccccc1c(=O)n2CCO	-182
COC(=O)C1CC(=O)N(Cc2ccccc2)C1 (stereo not drawn)	3
CN1CCN(C(=O)[C@@H]2[C@@H](CO)[C@@H]3Cn4c(ccc(C5=CCCC5)c4=O)[C@H]2N3S(C)(=O)=O)CC1	-5[25 µM]
Cc1ccc(C)c(C(=O)c2c(C)nc3sccn23)c1	9
Cc1ccccc1S(=O)(=O)N1[C@@H]2CNC[C@H]1C2c1ccc(/C=C/c2ccccc2)cc1 (stereo partly drawn)	51*!
CO[C@H]1CN(C)C(=O)c2cc(NC(=O)C3CCC3)ccc2OC[C@@H](C)N(Cc2nccs2)C[C@H]1C	-6
C[C@H]1CN([C@@H](C)CO)C(=O)c2c(c3ccccc3n2C)-c2ccccc2CO[C@H]1CN(C)C(=O)Nc1cccc(C(F)(F)F)c1	55*[25 µM]
CCC(=O)N1CC(=O)N2[C@@H](CO)[C@@H](c3ccc(-c4ccc(C#N)cc4)cc3)[C@@H]2C1	2[25 µM]
C[C@@H]1CN([C@H](C)CO)C(=O)c2cc(-c3cccc(F)c3)cnc2O[C@H]1CN(C)C(=O)C1CC1	0
CC(=O)C1CCC2C3CCC4CC(OC(=O)CCC(=O)O)CCC4(C)C3C(=O)CC12C (stereo not drawn)	11
CCS(=O)(=O)N1[C@H](CO)[C@@H](c2ccc(C#Cc3ccccc3F)cc2)[C@@H]1C#N	65*[25 µM]
CN1CCN(c2ccc(NC(=O)N3CCc4ccccc43)cc2)CC1	73*
C[n+]1c2n(c3ccccc31)N=C(c1ccccc1)CS2	15
CSc1nnc(NC(=O)c2nc(S(=O)(=O)Cc3ccccc3)ncc2Cl)s1	102*
CC(=O)O[C@@H]1c2c(ccc3ccc(=O)oc23)OC(C)(C)[C@@H]1OC(=O)CC(C)C	13[25 µM]
Cc1sc2ccccc2[n+]1CC(=O)O	-11
Cc1cccc(S(=O)(=O)N(C)C[C@H]2OCc3ccccc3-c3ccccc3C(=O)N([C@@H](C)CO)C[C@H]2C)c1	-8
